In the library only some 3.6% were active in any assay of this set; here they are far more common.
BJeLR viability: MLPCN primary cell-based screen for lethality selective to Ras in HRASV12 cells | BJeLR (HRASV12) viability, CellTiter-Glo ATP luminescence, 48 h | inhibition, % (no concentration beside the values) | hit rate 0.17% among 300,000; in the data active = inhibition above about 50%; inconclusive = no clear call, values can overlap the other calls
BoNT F protease: BoNT/F light chain protease inhibitors, primary screen, biochemical, flow cytometry, MLPCN library | inhibition, % at 10 µM | hit rate 0.22% among 360,000 | Botulinum neurotoxin type F light chain protease (Clostridium botulinum) | Multiplex microsphere protease cleavage assay | AID 588497, 2011; in the data active = inhibition above about 35%, passing the limit was not always enough; inconclusive = no clear call, values can overlap the other calls; note: plate controls were buffer without enzyme for full effect and enzyme alone for no effect
Autofluor counter: flagged as autofluorescent in microsphere protease counterscreen; compound autofluorescence counterscreen, microsphere flow cytometry; hits give high values; fluorescence intensity (concentration not given with the values); hit rate 3.1% among 360,000; AID 624483; in the data active = fluorescence intensity above about 16000; inconclusive = no clear call, values can overlap the other calls
BoNT-A LC inh2: BoNT/A light chain protease inhibitors, primary screen, biochemical, flow cytometry, MLPCN library; inhibition, % at 10 µM; multiplex microsphere protease substrate cleavage; hit rate 0.17% among 360,000; AID 588499, 2011; note: plate controls were buffer without enzyme for full effect and enzyme alone for no effect
SARS 3CLpro inh: SARS-CoV 3CLpro protease inhibitors, primary screen, biochemical, quenched FRET. Replicase polyprotein 1ab (Severe acute respiratory syndrome coronavirus), P0C6X7. recombinant SARS-CoV 3CLpro, quenched FRET peptide cleavage. inhibition, % at 6 µM. hit rate 0.14% among 290,000; in the data active = inhibition above about 12%
Anthrax LF inh2: Bacillus anthracis LF protease inhibitors, primary screen, biochemical, multiplex microsphere, MLPCN library. Lethal factor (Bacillus anthracis), P15917. multiplex microsphere protease cleavage assay. inhibition, % at 10 µM. hit rate 0.12% among 360,000; note: plate controls were buffer without enzyme for full effect and enzyme alone for no effect
Target sequence (P15917 whole entry, looked up): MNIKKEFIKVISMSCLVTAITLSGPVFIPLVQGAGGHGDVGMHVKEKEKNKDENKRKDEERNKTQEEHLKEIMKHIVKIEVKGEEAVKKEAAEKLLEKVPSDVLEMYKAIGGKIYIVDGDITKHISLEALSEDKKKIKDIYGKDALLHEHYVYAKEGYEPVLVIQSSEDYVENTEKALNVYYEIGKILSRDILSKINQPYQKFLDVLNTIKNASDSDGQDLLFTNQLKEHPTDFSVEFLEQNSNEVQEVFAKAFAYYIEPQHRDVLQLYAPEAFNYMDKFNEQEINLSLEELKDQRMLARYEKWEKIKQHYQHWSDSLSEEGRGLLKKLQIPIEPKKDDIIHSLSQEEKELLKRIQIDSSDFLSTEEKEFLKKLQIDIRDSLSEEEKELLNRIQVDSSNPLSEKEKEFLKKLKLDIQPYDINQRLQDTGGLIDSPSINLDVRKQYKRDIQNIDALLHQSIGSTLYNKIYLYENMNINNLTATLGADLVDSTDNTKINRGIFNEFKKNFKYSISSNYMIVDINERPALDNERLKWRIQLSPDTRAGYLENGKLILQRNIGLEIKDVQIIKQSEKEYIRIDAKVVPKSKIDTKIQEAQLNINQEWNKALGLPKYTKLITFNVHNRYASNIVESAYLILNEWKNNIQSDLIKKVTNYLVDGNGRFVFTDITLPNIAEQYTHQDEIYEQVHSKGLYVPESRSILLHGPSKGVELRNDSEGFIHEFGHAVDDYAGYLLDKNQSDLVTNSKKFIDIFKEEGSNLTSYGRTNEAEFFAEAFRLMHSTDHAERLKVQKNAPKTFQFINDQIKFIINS
Starred values were filed as active, the others as inactive. Cut-off read from the data, not from the text of the source, unless noted: active = inhibition above about 30%; inconclusive = no clear call, values can overlap the other calls; inactive = below that.

How did CC1(C)C(C=C(Cl)Cl)C1C(=O)N1CCN(Cc2ccccc2)CC1 (configuration not stated) do in these assays?
BJeLR viability: 4; BoNT F protease: -6; Autofluor counter: 3414; BoNT-A LC inh2: 0; SARS 3CLpro inh: 4; Anthrax LF inh2: 0

Results for Cc1ccc(S(=O)(=O)N2CCN(c3nc(CN4CCCC4)nc4sc(C)c(C)c34)CC2)cc1 ?
BoNT F protease: -9; Autofluor counter: 4889; BoNT-A LC inh2: 2; Anthrax LF inh2: -1

Results for Cc1ccc(C(=O)Cn2c(=N)n(CCN3CCOCC3)c3ccccc32)cc1 ?
BoNT F protease: -3; Autofluor counter: 4052; BoNT-A LC inh2: 0; Anthrax LF inh2: 1

Results for CCN(CCCNC(=O)C1CCC(=O)N1Cc1ccc(C)cc1)c1cccc(C)c1 (configuration not stated) ?
BJeLR viability: -6; BoNT F protease: 1; Autofluor counter: 3196; BoNT-A LC inh2: 0; SARS 3CLpro inh: -1; Anthrax LF inh2: 0

How did O=c1[nH]c(=S)[nH]c2sccc12 do in these assays?
BJeLR viability: 11; BoNT F protease: 1; Autofluor counter: 3292; BoNT-A LC inh2: -1; SARS 3CLpro inh: -1; Anthrax LF inh2: -2

How did COCC(=O)NCc1ccc2c(c1)OCO2 do in these assays?
BJeLR viability: 2; BoNT F protease: 4; Autofluor counter: 22350*; BoNT-A LC inh2: 2; SARS 3CLpro inh: -1; Anthrax LF inh2: 1

What do the screens show for `COC(=O)Cc1c(C)nc2nc(-c3ccc(OC)cc3)[nH]n2c1=O`?
BJeLR viability: 5; BoNT F protease: 4; Autofluor counter: 22942*; BoNT-A LC inh2: 0; SARS 3CLpro inh: -4; Anthrax LF inh2: 0

What do the screens show for `Cc1ccc2[nH]c(=O)c(CN(CCCO)S(=O)(=O)c3c(C)ccc4nsnc34)cc2c1`?
BJeLR viability: 8; BoNT F protease: -9; Autofluor counter: 10512; BoNT-A LC inh2: -1; SARS 3CLpro inh: -1; Anthrax LF inh2: -2

How did CCOc1ccc(C2C(C(=O)c3ccco3)=C(O)C(=O)N2CCCn2ccnc2)cc1OC (configuration not stated) do in these assays?
BJeLR viability: 8; BoNT F protease: -4; Autofluor counter: 5509; BoNT-A LC inh2: 1; SARS 3CLpro inh: 1; Anthrax LF inh2: 0

Results for CCOc1ccc2nc(SCC(=O)N3CCCc4ccccc43)sc2c1 ?
BJeLR viability: 6; BoNT F protease: 2; Autofluor counter: 21324*; BoNT-A LC inh2: inconclusive; SARS 3CLpro inh: -2; Anthrax LF inh2: -6

What do the screens show for `CCCC(=O)NC(c1ccco1)c1c(O)ccc2ccccc12` (configuration not stated)?
BJeLR viability: 1; BoNT F protease: -2; Autofluor counter: 24638*; BoNT-A LC inh2: inconclusive; SARS 3CLpro inh: -4; Anthrax LF inh2: -1

Results for Cc1c(/C=N/n2cnnc2)c2ccccc2n1CCOc1ccc(Cl)cc1 ?
BJeLR viability: -7; BoNT F protease: -2; Autofluor counter: 16355*; BoNT-A LC inh2: 0; SARS 3CLpro inh: 2; Anthrax LF inh2: -5

How did CCn1c(NCc2ccco2)nc2c1c(=O)n(C)c(=O)n2C do in these assays?
BJeLR viability: -3; BoNT F protease: -2; Autofluor counter: 21102*; BoNT-A LC inh2: -1; SARS 3CLpro inh: 1; Anthrax LF inh2: 1

Results for C=CCC(NC(C)c1ccccc1)c1ccco1 (configuration not stated) ?
BJeLR viability: 7; BoNT F protease: -3; Autofluor counter: 16630*; BoNT-A LC inh2: 0; SARS 3CLpro inh: 4; Anthrax LF inh2: 1

How did O=C(O)C1C(c2ccccc2)C(C(=O)OCc2ccco2)C1c1ccccc1 (configuration not stated) do in these assays?
BJeLR viability: 2; BoNT F protease: -1; Autofluor counter: 23151*; BoNT-A LC inh2: -1; SARS 3CLpro inh: 2; Anthrax LF inh2: -1

How did COc1cc(CN2C(=O)NC(=O)C3(Cc4cc(C)ccc4N(C)C3)C2=O)cc(OC)c1 (configuration not stated) do in these assays?
BoNT F protease: -2; Autofluor counter: 22009*; BoNT-A LC inh2: 0; SARS 3CLpro inh: -2; Anthrax LF inh2: -2
